NALP1 yeast inh: NALP1 inflammasome inhibitors in reconstituted yeast, colorimetric, S. cerevisiae, triplicate retest | S. cerevisiae NALP1/ASC/caspase-1 growth, X-gal OD620, 72 h | inhibition, % at 10 µM | 280,000 tested, 0.61% active | AID 2071, 2009; in the data active means inhibition mostly above about 24%, no sharp cut-off; inactive means mostly below about 32%
dFosB act: activators of delta FosB homodimer, primary screen, biochemical, fluorescence polarization, TAMRA-CDK5 oligo, single point; Protein FosB (Mus musculus), P13346; purified delta FosB; percent of positive-control signal above neutral wells; activation, % at 25 µM; 340,000 tested, 0.99% active; AID 493131, 2011;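 active means mean activation above about 17%, with every replicate also reaching it, limit read from the data, passing the limit was not always enough; inconclusive means only one of the two conditions met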
Target sequence (P13346 whole entry, looked up): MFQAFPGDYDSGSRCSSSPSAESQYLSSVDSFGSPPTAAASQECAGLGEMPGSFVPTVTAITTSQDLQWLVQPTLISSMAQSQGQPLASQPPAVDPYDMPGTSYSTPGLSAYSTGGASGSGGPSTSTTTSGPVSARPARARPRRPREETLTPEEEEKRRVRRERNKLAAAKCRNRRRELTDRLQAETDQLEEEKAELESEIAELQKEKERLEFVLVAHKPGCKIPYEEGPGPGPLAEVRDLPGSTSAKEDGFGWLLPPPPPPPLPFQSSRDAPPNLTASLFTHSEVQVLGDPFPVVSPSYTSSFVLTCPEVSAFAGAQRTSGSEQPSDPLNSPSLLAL
Yeast superoxide: reduction of superoxide in aged yeast, primary screen, HTS; 330,000 tested, 0.18% active; superoxide response (% of plate mean), % at 10 µM; S. cerevisiae aged cells, superoxide DHE fluorescence; stronger effect = lower value;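 active means superoxide response under a set limit, about three screen SD below normal, cut at about 65% in these data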;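 further: yeast aged for seven days with compound at 30 °C before DHE staining; 100% = average MFI of all compound-treated wells on the plate with controls excluded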
NR3A LBD binder: binders of NR3A ligand-binding domain, primary screen, biophysical, differential scanning fluorimetry, uHTS; NR3A LBD differential scanning fluorimetry, Tm shift; 0% = protein alone, 100% = glycine-bound protein; Tm shift relative to glycine control, % at 25 µM; Glutamate receptor ionotropic, NMDA 3A (GRIN3A) ligand-binding domain; AID 1259313, 2017; 340,000 tested, 2.5% active;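 active means melting temperature shift of at least 10% of the positive control shift, at one fixed dose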
UBC13 inh: UBC13 polyubiquitin chain formation inhibitors, primary screen, biochemical, TR-FRET, uHTS | AID 485273, 2010 | 330,000 tested, 0.47% active | Ubiquitin-conjugating enzyme E2 N (Homo sapiens), P61088 | inhibition, % at 20 µM; in the data active means inhibition above about 45%, passing the limit was not always enough; inconclusive means no clear call, values can overlap the other calls
Target sequence (P61088 whole entry, looked up): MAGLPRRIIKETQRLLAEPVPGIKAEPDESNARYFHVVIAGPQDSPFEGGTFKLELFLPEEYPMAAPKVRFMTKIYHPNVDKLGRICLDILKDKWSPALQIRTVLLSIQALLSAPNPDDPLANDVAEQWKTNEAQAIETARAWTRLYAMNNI
* hit, by the source's call; i = inactive; ? = inconclusive; · = not tested or not shown. Most compounds without a hit are left out; they make up all but 4.3% or so of the library.

SMILES	NALP1 yeast inh	dFosB act	Yeast superoxide	NR3A LBD binder	UBC13 inh
COc1ccc(C(=O)N2CCCC(Nc3ccc(C)c(C)c3)C2)c(OC)n1 (stereo unspecified)	15	-6	111	32*	-2
Cc1ccc2nc(/C(C#N)=C/c3ccc(-c4cccc([N+](=O)[O-])c4)o3)[nH]c2c1	27	-3	95	13*	·
Fc1ccccc1Nc1nc2ccccc2o1	8	1	97	34*	-5
O=[N+]([O-])c1cc(S(=O)(=O)Nc2ccccc2)ccc1N1CCN(c2ccc(O)cc2)CC1	25	-7	96	-6	-6
Cn1nc(-c2ccc(Cl)cc2)nc2c(=O)n(C)c(=O)nc1-2	48*	·	i	·	-121
CC1CCN(S(=O)(=O)c2cccc(C(=O)Nc3nncs3)c2)CC1	10	-4	118	17*	-3
CCCNC(=O)c1ccc(C2SCC(=O)N2CCc2ccccc2)cc1 (stereo unspecified)	35	-4	100	-5	0
O=C(O)c1ccc(CSc2nc(-c3ccc(Cl)cc3)cc(C(F)(F)F)n2)cc1	32	-18	94	38*	2
O=C(CSc1nnnn1-c1ccccc1)Nc1ncc(Cc2cccc(Cl)c2Cl)s1	10	77*	116	2	-23
CCCn1c(COc2ccc(C(=O)O)cc2)nc2ccccc21	43*	-3	100	2	-3
Cc1ccc(C)c(NC(=S)NCCc2c[nH]c3ccccc23)c1	18	-10	96	3	-2
CC(=O)Nc1cccc(-c2csc(Nc3ncccn3)n2)c1	5	·	·	·	·
CC(C)Oc1ccc(S(=O)(=O)N2CCOCC2)cc1NC(=O)CCCSc1ccccc1	·	-15	·	1	-3
Cc1c(Cl)cccc1NC(=O)C1CC(=O)N(C2CCCC2)C1 (stereo unspecified)	·	-9	·	-8	·
C=C(NC(=O)C(=C)NC(=O)c1csc(C2=NC3c4csc(n4)C4NC(=O)c5csc(n5)C([C@@](C)(O)C(C)O)NC(=O)C5CSC(=N5)/C(=C\C)NC(=O)C(C(C)O)NC(=O)c5csc(n5)[C@]3(CC2)NC(=O)C(C)NC(=O)C(=C)NC(=O)C(C)NC(=O)C(C(C)CC)NC2C=Cc3c(C(C)O)cc(nc3C2O)C(=O)OC4C)n1)C(N)=O (stereo partly specified)	·	·	100	·	-39
COc1ccc(C)cc1NC(=O)C(Sc1nnc2ccccn12)c1ccccc1 (stereo unspecified)	31	-3	102	15*	7
Cc1nonc1CN(C)C(=O)CC1C(=O)NCCN1Cc1ccccc1F (stereo unspecified)	11	-13	98	11*	3
O=C(/C=C1\SC(=O)N(CC(=O)Nc2ccc(Cl)cc2)C1=O)Nc1ccc(F)cc1	36	4	123	36*	-1
Oc1cccc(Nc2nc(O)c(/C=C3\C=Nc4ccccc43)s2)c1	-76	53*	95	21*	-9
O=C(N/N=C/c1cccs1)[C@H]1C[C@@H]1c1ccccc1	25	-10	98	22*	-4
COc1ccc(C(C(=O)NC2CCCC2)N(Cc2cccnc2)C(=O)c2snc(C(N)=O)c2N)cc1 (stereo unspecified)	12	-2	106	-1	18
O=C(Nc1cccc(C(F)(F)F)c1)c1cccc(NS(=O)(=O)c2ccc(Br)c(C(=O)O)c2)c1	9	-5	110	-5	-10
COc1ccc(CCNC(=O)CSc2nnc3ccc(-c4cccnc4)nn23)cc1	-8	-5	96	0	-9
Cc1ccccc1N1CCN(C2CCCN(C(=O)c3ccc(Cl)s3)C2)CC1 (stereo unspecified)	4	-12	94	11*	8
O=C(Nc1ccc2oc(-c3ccncc3)nc2c1)c1cccs1	7	0	100	33*	4
SMILES	NALP1 yeast inh	dFosB act	Yeast superoxide	NR3A LBD binder	UBC13 inh
C/C(=N\NC(=O)c1nnn(-c2nonc2N)c1CSc1ccccc1)c1cccnc1	-6	-2	90	2	-5
CCCC(c1nnnn1CCOC)N1CCN(Cc2ccccc2)CC1 (stereo unspecified)	0	-4	107	0	10
Cc1ccc(S(=O)(=O)/C(C#N)=C/c2c[nH]c3ccccc23)cc1	-9	12	123	13*	-7
CC(OC(=O)c1ccc(NC(=O)CC#N)cc1)C(=O)NC(=O)NC1CCCCC1 (stereo unspecified)	14	58*	93	-4	-7
C=CC(C)(C)c1c(O)c(CC=C(C)C)c(O)c2c(=O)c3ccc(O)c(O)c3oc12	·	-10	102	33*	-20
O=c1[nH]c(-c2ccc(Cl)cc2)cs1	-12	-3	91	-1	2
Cn1c(=O)[nH]c(=O)c2c1nc(SCCN1CCCCC1)n2Cc1ccccc1	-6	0	94	12*	-3
O=C(NCCc1ccccc1)c1cccc(NC(=O)C2CC2)c1	·	-4	·	-1	·
COc1cc2cc(CN(Cc3cccs3)C(=S)Nc3cccc(C)c3)c(=O)[nH]c2cc1OC	16	·	97	·	4
CCN(CC)C(=O)CN(C#N)c1nc(OC)nc(N(C)C)n1	5	-4	104	-2	-4
COc1ccc(-c2nc3ccc(C(=O)NCC(OC)OC)cc3nc2-c2ccc(OC)c(OC)c2)cc1OC	0	-12	107	0	-11
Cc1ccccc1NS(=O)(=O)c1ccc(-c2ccc(=O)[nH]n2)o1	-4	6	93	15*	-4
Cc1ccc2oc(C(=O)N3CCN(Cc4nccn4C)CC3)c(C)c2c1	18	5	87	0	-1
COc1ccccc1CNC(=O)c1cc(S(=O)(=O)N2CCOCC2)cn1C	8	-7	80	0	9
Cc1ccc(C)c(OCC(=O)N(C)CC(=O)Nc2ccc(Cl)c(C(F)(F)F)c2)c1	·	-2	101	12*	9
CCOc1ccc(NC(C(=O)Nc2cccc(C(C)=O)c2)c2ccccc2)cc1 (stereo unspecified)	29	-14	111	-8	2
Cn1c(N)c(C(=O)COC(=O)c2cc(C3CC3)nc3ccccc23)c(=O)n(Cc2ccccc2)c1=O	32	0	108	18*	-4
O=C(NC1CCCCC1)C(c1ccc2ncccc2c1)N(Cc1cccs1)C(=O)c1cccs1 (stereo unspecified)	12	5	91	14*	-3
COc1cc(OC)cc(C(=O)N[C@H](C(=O)Nc2cccc(S(=O)(=O)N3CCCC3)c2)C(C)C)c1	·	2	89	-4	17
Cc1ccc(C(=O)NNC(=O)C2CCN(C(=O)OC(C)(C)C)CC2)cc1	6	-13	93	30*	-3
CCOC(=O)C(=O)Nc1nnc(SCc2ccc(F)cc2)s1	32	1	95	22*	-5
O=C(NCCCN1CCOCC1)/C(=C/c1ccco1)NC(=O)c1ccccc1	4	0	84	-1	-5
CN(C)C(=O)CCc1ccc2c3c([nH]c2c1)[C@]1(CCc2ccccc2)[C@@H](C(=O)N2CCCCC2)C[C@H](CC(=O)NCc2cccc(C(F)(F)F)c2)C(=O)N1CC3	·	-15	97	15*	·
C=CCNC(=S)Nc1ccc(Br)cc1F	15	5	111	0	-15
CSCCC(NC(=O)COc1cccc2ccccc12)C(=O)O (stereo unspecified)	19	1	102	2	-8
CCOc1ccc(S(=O)(=O)N2CCC(C(=O)NC3CCCC3)CC2)cc1	0	7	100	-4	14
O=C(Nc1ccc(N2CCOCC2)c(Cl)c1)c1c(F)c(F)c(F)c(F)c1F	18	-7	116	-5	-4
CCN(C(=O)COC(=O)c1ccc(O)cc1O)c1c(N)n(Cc2ccccc2)c(=O)[nH]c1=O	·	-5	94	-1	12
